What all share (conditions): mRNA level, 48 h; actives raise or lower the signal
Read-out in assay [1]: Interleukin 6 Receptor (IL6R), IL6R (gene 3570)
In words: LTEA_HepaRG_IL6R: Life Technologies and Expression Analysis (LTEA) Assay for Interleukin 6 Receptor (IL6R) using HepaRG (AID 2283510). In a few lines:
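HepaRG, 48 h exposure, 8-pt half-log series, top 100 uM, 0.5% DMSO vehicle, duplicates. Read-out: TaqMan qRT-PCR of IL6R transcript, housekeeping-gene normalized. Gain or loss fitted relative to DMSO baseline.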

Read-out in assay [2]: Potassium channel subfamily K member 1 (KCNK1), KCNK1 (gene 3775)
Kind of assay: LTEA_HepaRG_KCNK1: Life Technologies and Expression Analysis (LTEA) Assay for Potassium channel subfamily K member 1 (KCNK1) using HepaRG (AID 2283511). In a few lines:
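HepaRG, 48 h exposure, 8-pt half-log series top 100 uM, 0.5% DMSO vehicle, duplicates. Readout: KCNK1 transcript by qRT-PCR (Fluidigm array), housekeeping-normalized; bidirectional curve fit relative to DMSO baseline.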

Read-out in assay [3]: Keratin 19 (KRT19), KRT19 (gene 3880)
Kind of assay: LTEA_HepaRG_KRT19: Life Technologies and Expression Analysis (LTEA) Assay for Keratin 19 (KRT19) using HepaRG (AID 2283512). Summed up:
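KRT19 transcript levels, measured by Fluidigm qRT-PCR against three housekeeping genes, are fitted for gain or loss of signal relative to DMSO. Human HepaRG cells receive test chemicals (top 100 uM, half-log steps, 0.5% DMSO) for 48 hours.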

Read-out in assay [4]: JUN Transcription Factor, JUN (gene 3725)
Kind of assay: LTEA_HepaRG_JUN: Life Technologies and Expression Analysis (LTEA) Assay for JUN Transcription Factor using HepaRG (AID 2283513). In a few lines:
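HepaRG, 48 h exposure, 8-pt half-log series top 100 uM, 0.5% DMSO, duplicate. JUN mRNA by qRT-PCR (Fluidigm), housekeeping-normalized (ACTB/GAPDH/POLR2A); bidirectional curve fit vs DMSO baseline.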

Read-out in assay [5]: Lipase C (LIPC), LIPC (gene 3990)
Kind of assay: LTEA_HepaRG_LIPC: Life Technologies and Expression Analysis (LTEA) Assay for Lipase C (LIPC) using HepaRG (AID 2283514). Summed up: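 HepaRG, 48 h exposure, 8-pt half-log series from 100 uM in 0.5% DMSO, duplicates. Readout: LIPC mRNA by Fluidigm qRT-PCR, housekeeping-normalized (ACTB/GAPDH/POLR2A). Gain or loss fitted bidirectionally against DMSO baseline.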

Read-out in assay [6]: Lipoprotein lipase (LPL), LPL (gene 4023)
Kind of assay: LTEA_HepaRG_LPL: Life Technologies and Expression Analysis (LTEA) Assay for Lipoprotein lipase (LPL) using HepaRG (AID 2283515). Summed up: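 HepaRG, 48 h exposure, 8-pt half-log dilutions from 100 uM, 0.5% DMSO vehicle, duplicates; qRT-PCR (Fluidigm array) of LPL mRNA vs housekeeping genes; bidirectional curve fit relative to DMSO baseline.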

Read-out in assay [7]: MicroRNA 122 (MIR122), gene 406906
In words: LTEA_HepaRG_MIR122: Life Technologies and Expression Analysis (LTEA) Assay for MicroRNA 122 (MIR122) using HepaRG (AID 2283516). Further: the transcript read is the microRNA miR-122. In a few lines:
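qRT-PCR read-out (TaqMan, Fluidigm array), normalized to three housekeeping genes; HepaRG cells dosed 48 h at 8 concentrations up to 100 uM in 0.5% DMSO, duplicate; gain or loss fitted against DMSO baseline.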

Read-out in assay [8]: matrix metalloproteinase-10 (MMP10), MMP10 (gene 4319)
In words: LTEA_HepaRG_MMP10: Life Technologies and Expression Analysis (LTEA) Assay for matrix metalloproteinase-10 (MMP10) using HepaRG (AID 2283517). In a few lines:
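Transcript levels come from Fluidigm qRT-PCR normalized to three housekeeping genes, with curves fitted bidirectionally against 0.5% DMSO. Human HepaRG cells were dosed for 48 hours at concentrations up to 100 uM.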

Read-out in assay [9]: matrix metalloproteinase-3 (MMP3), MMP3 (gene 4314)
Kind of assay: LTEA_HepaRG_MMP3: Life Technologies and Expression Analysis (LTEA) Assay for matrix metalloproteinase-3 (MMP3) using HepaRG (AID 2283519). In a few lines:
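qRT-PCR read-out of MMP3 mRNA (normalised to three housekeeping genes) in HepaRG liver cells after 48 h chemical exposure; 8-point half-log series, top 100 uM, 0.5% DMSO vehicle. Bidirectional curve fitting against DMSO baseline.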

Read-out in assay [10]: Paternally Expressed 10 (PEG10), PEG10 (gene 23089)
In words: LTEA_HepaRG_PEG10: Life Technologies and Expression Analysis (LTEA) Assay for Paternally Expressed 10 (PEG10) using HepaRG (AID 2283520).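 On AC50: differentiated HepaRG human liver cells in serum-free induction medium with 0.5% DMSO; PEG10 transcript by qRT-PCR normalised to ACTB GAPDH and POLR2A.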 Summed up: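 qRT-PCR read-out: PEG10 mRNA normalised to three housekeeping genes, fitted bidirectionally against 0.5% DMSO vehicle. HepaRG cells received test chemicals for 48 h in serum-free induction medium, 8 points, top 100 uM, half-log steps.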

Read-out in assay [11]: Nuclear factor NF-kappa-B p105 subunit (Homo sapiens) (UniProt P19838)
Kind of assay: LTEA_HepaRG_NFKB1: Life Technologies and Expression Analysis (LTEA) Assay for Nuclear Factor Kappa B Subunit 1 (NFKB1) using HepaRG (AID 2283521).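 Further: differentiated human HepaRG liver cells in serum-free induction medium; TaqMan qRT-PCR transcript normalised to ACTB GAPDH and POLR2A housekeeping genes.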 Summed up:
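HepaRG, 48 h exposure; 8-pt half-log series from 100 uM in 0.5% DMSO; duplicates. Readout: NFKB1 mRNA by qRT-PCR (Fluidigm arrays), housekeeping-normalized. Gain/loss fit vs DMSO baseline.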

Read-out in assay [12]: Protein phosphatase 2A (PPP2R4), PTPA (gene 5524)
In words: LTEA_HepaRG_PPP2R4: Life Technologies and Expression Analysis (LTEA) Assay for Protein phosphatase 2A (PPP2R4) using HepaRG (AID 2283522). Summed up: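 HepaRG, 48 h exposure, 8-pt half-log series from 100 uM, 0.5% DMSO vehicle, duplicates. Readout: PPP2R4 mRNA, Fluidigm qRT-PCR, housekeeping-normalized. Bidirectional curve fit vs DMSO baseline.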

Read-out in assay [13]: Phosphatase and tensin (PTEN), PTEN (gene 5728)
In words: LTEA_HepaRG_PTEN: Life Technologies and Expression Analysis (LTEA) Assay for Phosphatase and tensin (PTEN) using HepaRG (AID 2283523). Summed up: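 HepaRG, 48 h exposure, 8-pt half-log series from 100 uM top, 0.5% DMSO vehicle, duplicates. Readout: Fluidigm qRT-PCR of PTEN transcript; housekeeping normalization (ACTB, GAPDH, POLR2A). Gain or loss fitted relative to DMSO baseline.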

Read-out in assay [14]: Pyruvate Dehydrogenase Kinase 4 (PDK4), PDK4 (gene 5166)
Kind of assay: LTEA_HepaRG_PDK4: Life Technologies and Expression Analysis (LTEA) Assay for Pyruvate Dehydrogenase Kinase 4 (PDK4) using HepaRG (AID 2283525). Summed up: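 HepaRG (human liver line), 48 h chemical exposure, 8-pt half-log CRC top 100 uM, 0.5% DMSO vehicle, duplicates. Readout: TaqMan qRT-PCR of PDK4 mRNA, housekeeping-normalized; gain/loss fit relative to DMSO baseline.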

Read-out in assay [15]: NAD(P)H dehydrogenase [quinone] 1 (NQO1), NQO1 (gene 1728)
Kind of assay: LTEA_HepaRG_NQO1: Life Technologies and Expression Analysis (LTEA) Assay for NAD(P)H dehydrogenase [quinone] 1 (NQO1) using HepaRG (AID 2283526). Summed up:
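qRT-PCR read-out (Fluidigm TaqMan), normalized to three housekeeping genes, after 48 h chemical exposure of HepaRG cells. Concentrations: eight points, top 100 uM, half-log steps, 0.5% DMSO vehicle. Gain or loss of signal fitted relative to DMSO.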

Read-out in assay [16]: Nuclear factor erythroid 2-related factor 2 (Homo sapiens) (UniProt Q16236)
Kind of assay: LTEA_HepaRG_NFE2L2: Life Technologies and Expression Analysis (LTEA) Assay for Nuclear factor erythroid 2-related factor 2 (NFE2L2) Transcription Factor using HepaRG (AID 2283527).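 On outcome: TaqMan qRT-PCR transcript level normalised to ACTB GAPDH and POLR2A housekeeping genes.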 Summed up: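 HepaRG, 48 h dosing, 8-pt half-log series from 100 uM in 0.5% DMSO, duplicates. Read-out: NFE2L2 mRNA by qRT-PCR (ACTB/GAPDH/POLR2A normalization). Bidirectional curve fit vs DMSO baseline.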

Read-out in assay [17]: succinate dehydrogenase complex iron sulfur subunit B (SDHB), SDHB (gene 6390)
In words: LTEA_HepaRG_SDHB: Life Technologies and Expression Analysis (LTEA) Assay for succinate dehydrogenase complex iron sulfur subunit B (SDHB) using HepaRG (AID 2283528). In a few lines:
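Readout is SDHB transcript level by qRT-PCR, normalised to three housekeeping genes and fitted bidirectionally against 0.5% DMSO vehicle. Human HepaRG cells were treated for 48 h at up to 100 uM.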

Read-out in assay [18]: Signal transducer and activator of transcription 3 (Homo sapiens) (UniProt P40763)
Kind of assay: LTEA_HepaRG_STAT3: Life Technologies and Expression Analysis (LTEA) Assay for Signal transducer and activator of transcription (STAT3) using HepaRG (AID 2283529). In a few lines: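 HepaRG, 48 h exposure, 8-pt half-log series (top 100 uM), 0.5% DMSO vehicle, duplicates. Readout: STAT3 transcript by Fluidigm qRT-PCR, housekeeping-normalized; bidirectional fit vs DMSO baseline.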

Read-out in the next assay: MYC, MYC (gene 4609)
In words: LTEA_HepaRG_MYC: Life Technologies and Expression Analysis (LTEA) Assay for MYC using HepaRG (AID 2283518). In a few lines:
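HepaRG, ~100,000 cells/well, collagen I; 48 h plating; serum-free induction medium; 48 h dosing, duplicate, 100 uM top, half-log, 0.5% DMSO; total RNA → qRT-PCR MYC; gain/loss fit vs DMSO.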

Read-out in assay [19]: solute carrier (SLC22A1), SLC22A1 (gene 6580)
Kind of assay: LTEA_HepaRG_SLC22A1: Life Technologies and Expression Analysis (LTEA) Assay for solute carrier (SLC22A1) using HepaRG (AID 2283524). Summed up: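 qRT-PCR readout (TaqMan, Fluidigm arrays) of SLC22A1 transcript, normalized to three housekeeping genes; bidirectional curve fit relative to 0.5% DMSO vehicle. Differentiated human HepaRG cells, 48 h chemical exposure, top concentration 100 uM, half-log steps, eight points.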

Drawing on PubChem BioAssay (EPA / NIEHS), this text covers outcome and AC50 for three compounds.

Activity calls are given as the source filed them. How the source made its calls: active means hit-call score of the fitted dose curve at least 0.9, where 1 is the maximum; inactive means score below 0.9.

Sequence of Nuclear factor erythroid 2-related factor 2 (Homo sapiens) (Q16236 whole entry, looked up): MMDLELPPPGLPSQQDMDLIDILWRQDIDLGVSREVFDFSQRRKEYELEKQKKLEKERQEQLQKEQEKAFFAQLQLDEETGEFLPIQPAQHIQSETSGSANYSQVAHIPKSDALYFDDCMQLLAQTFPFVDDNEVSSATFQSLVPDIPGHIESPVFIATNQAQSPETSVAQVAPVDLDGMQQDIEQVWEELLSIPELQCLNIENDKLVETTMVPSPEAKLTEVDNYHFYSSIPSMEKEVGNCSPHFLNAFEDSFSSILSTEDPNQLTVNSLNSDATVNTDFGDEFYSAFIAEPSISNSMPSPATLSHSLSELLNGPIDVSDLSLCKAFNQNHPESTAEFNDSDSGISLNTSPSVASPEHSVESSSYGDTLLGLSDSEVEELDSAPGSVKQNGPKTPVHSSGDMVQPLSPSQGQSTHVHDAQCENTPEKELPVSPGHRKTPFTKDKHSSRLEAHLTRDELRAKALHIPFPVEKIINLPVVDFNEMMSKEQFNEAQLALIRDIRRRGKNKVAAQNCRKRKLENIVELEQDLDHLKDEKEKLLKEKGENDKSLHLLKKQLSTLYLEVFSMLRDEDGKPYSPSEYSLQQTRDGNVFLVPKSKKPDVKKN
Sequence of Signal transducer and activator of transcription 3 (Homo sapiens) (P40763 whole entry, looked up): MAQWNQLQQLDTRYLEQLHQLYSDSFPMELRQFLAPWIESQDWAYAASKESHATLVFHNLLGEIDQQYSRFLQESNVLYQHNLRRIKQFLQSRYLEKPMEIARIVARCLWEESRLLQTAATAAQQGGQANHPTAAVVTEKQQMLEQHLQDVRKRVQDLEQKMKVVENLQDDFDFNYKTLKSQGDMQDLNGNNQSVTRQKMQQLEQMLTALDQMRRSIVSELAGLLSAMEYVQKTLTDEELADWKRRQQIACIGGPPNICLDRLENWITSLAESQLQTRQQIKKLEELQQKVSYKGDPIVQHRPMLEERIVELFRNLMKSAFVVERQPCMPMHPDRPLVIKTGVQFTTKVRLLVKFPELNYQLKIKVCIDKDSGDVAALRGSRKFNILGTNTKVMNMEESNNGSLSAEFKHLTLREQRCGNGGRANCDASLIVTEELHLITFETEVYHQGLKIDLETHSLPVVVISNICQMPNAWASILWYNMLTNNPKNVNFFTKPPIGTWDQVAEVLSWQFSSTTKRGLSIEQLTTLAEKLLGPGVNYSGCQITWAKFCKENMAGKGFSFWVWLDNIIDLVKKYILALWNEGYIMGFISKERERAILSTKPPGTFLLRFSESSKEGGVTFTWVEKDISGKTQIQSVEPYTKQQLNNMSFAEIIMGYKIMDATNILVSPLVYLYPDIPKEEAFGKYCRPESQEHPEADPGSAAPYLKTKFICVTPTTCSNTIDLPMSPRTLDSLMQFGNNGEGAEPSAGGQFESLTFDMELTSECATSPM
Sequence of Nuclear factor NF-kappa-B p105 subunit (Homo sapiens) (P19838 whole entry, looked up): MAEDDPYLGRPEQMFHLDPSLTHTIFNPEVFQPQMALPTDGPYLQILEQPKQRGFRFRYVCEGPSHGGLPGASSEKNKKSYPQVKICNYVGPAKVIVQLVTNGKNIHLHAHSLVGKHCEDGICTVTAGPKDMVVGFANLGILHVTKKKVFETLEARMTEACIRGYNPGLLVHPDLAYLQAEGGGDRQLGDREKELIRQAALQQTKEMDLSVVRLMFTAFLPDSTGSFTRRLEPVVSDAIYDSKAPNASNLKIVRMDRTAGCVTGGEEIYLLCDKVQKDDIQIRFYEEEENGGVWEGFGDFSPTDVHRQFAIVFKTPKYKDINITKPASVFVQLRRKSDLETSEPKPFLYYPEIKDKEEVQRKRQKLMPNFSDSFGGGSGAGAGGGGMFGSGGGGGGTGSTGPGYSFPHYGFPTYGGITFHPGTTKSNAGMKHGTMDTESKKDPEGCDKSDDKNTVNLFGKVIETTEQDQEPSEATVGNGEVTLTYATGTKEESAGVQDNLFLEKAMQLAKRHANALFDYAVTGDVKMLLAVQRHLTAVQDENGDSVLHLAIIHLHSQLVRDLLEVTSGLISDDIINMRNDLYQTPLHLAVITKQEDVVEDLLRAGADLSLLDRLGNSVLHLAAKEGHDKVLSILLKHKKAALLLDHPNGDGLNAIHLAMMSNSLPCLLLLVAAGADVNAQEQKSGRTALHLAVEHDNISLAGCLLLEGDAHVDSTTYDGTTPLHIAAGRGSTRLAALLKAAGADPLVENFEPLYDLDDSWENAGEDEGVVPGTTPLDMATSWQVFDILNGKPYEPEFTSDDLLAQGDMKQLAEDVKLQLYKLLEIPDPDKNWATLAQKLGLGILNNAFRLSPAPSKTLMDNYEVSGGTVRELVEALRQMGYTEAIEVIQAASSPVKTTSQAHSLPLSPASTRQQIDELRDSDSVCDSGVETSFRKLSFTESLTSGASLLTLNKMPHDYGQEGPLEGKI

As to `CO/N=C(/C1=NOCCO1)c1ccccc1Oc1ncnc(Oc2ccccc2Cl)c1F`, the call in [1], in [2], in assay [4], in assay [11], in [12] and in assay [13] was inactive. The result in assay [15] and in assay [17] was inactive. The concentration at half-maximal activity (AC50) in assay [3] was 13.3 µM (active); in assay [5], 30.1 µM (active); in [6] it was 23.2 µM (active); in assay [7], 26.4 µM (active); in assay [8] it was 50 µM (active); in assay [9], 50 µM (active). Besides, the concentration at half-maximal activity (AC50) is 5.88 µM (active) in [10], 11.7 µM (active) in [14], 50 µM (active) in [16] and 6.5 µM (active) in assay [18].

Turning to `CC1(C)C(C=C(Cl)Cl)C1C(=O)OC(C#N)c1cccc(Oc2ccccc2)c1` (stereo unspecified), the outcome in assay [1], in assay [2], in [3], in assay [4], in assay [5] and in assay [6] was inactive. Further, the outcome in assay [7] is “inactive”; in assay [8], “inactive”; in the assay with MYC, MYC (gene 4609), “inactive”; in assay [9] it was “inactive”; in assay [11], “inactive”; in assay [12], “inactive”. The outcome in assay [13], in assay [15], in assay [16], in assay [17] and in assay [18] was inactive. In addition, the AC50 in [10] and in [14] was 50 µM (active) throughout.

As for `Nc1c(Cl)c(Cl)nc(C(=O)O)c1Cl`, the outcome in assay [2], in assay [3], in assay [4], in assay [5], in assay [6] and in assay [7] was inactive. Moreover, the outcome is “inactive” in assay [8]; “inactive” in the assay with MYC, MYC (gene 4609); “inactive” in assay [9]; “inactive” in assay [10]; “inactive” in assay [11]; “inactive” in [12]. Also, the compound was called inactive in assay [13], in assay [19], in assay [14], in [15], in [16] and in [17]. Moreover, the outcome in assay [18] was inactive.

The AC50 is the concentration giving half of the maximal activity seen.
